# uPA surface inh: qHTS for Inhibitors of Cell Surface uPA Generation | cell surface uPA generation assay, qHTS | Potency, µM (top dose mostly 38.3 µM), inactives show at the highest dose activity change, negative = inhibition, usual class: inhibitors | AID 540303, 2011 | 0.31% of 330,000 active; active means well fitted inhibition curve with a large enough effect; inconclusive means small, poorly fitted or top-dose-only effect; inactive means no such curve, though single readings can be large or run the other way; tested in mouse RAW 264.7 cells; further: potency means the concentration at half of the fitted maximal effect; on the % scale 0 is the no-effect control and ±100 the full control effect; nearly all actives have a fitted effect of over 55% in size
# DT40 TDP1 CPT: qHTS for Inhibitors of human tyrosyl-DNA phosphodiesterase 1 (TDP1): qHTS in cells in presence of CPT | Potency, µM (highest dose often 46.2 µM), without a hit: at the top dose activity change, negative = growth inhibition, most hits filed as inhibitors | AID 686979, 2013 | chicken DT40 Tdp1-/-;hTDP1 cells + 20 nM CPT, ATP luminescence, 48 h | 12% of 420,000 active; further: potency means the concentration at half of the fitted maximal effect; on the % scale 0 is the no-effect control and ±100 the full control effect; nearly all actives have a fitted effect of over 55% in size
#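 Cell growth measured by CellTiter-Glo luminescence after a minimum 48 h, 37 C compound exposure with 20 nM CPT in Tdp1-knockout DT40 cells stably expressing hTDP1, seeded 400/well; qHTS titration format.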
# miR-21 reporter: qHTS Assay for Modulators of miRNAs and/orActivators of miR-21; AID 2288, 2010; 340,000 tested, under 10 active; Potency, µM (doses to about 38.3 µM), for inactives: at the top dose activity change, positive = activation, hits mostly activators; HeLa miR-21 FLuc reporter, luciferase, 48 h;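 further: % of control where 0% means no effect; miR-21 action dims this reporter so a rising signal means less miR-21 action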
#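 Compounds were titrated across several concentrations (up to approximately 40 uM) and incubated 48 hours with HeLa miR-21-FLuc reporter cells (miR-21 target sequence downstream of FLuc, endogenous miR-21). Readout was firefly luciferase luminescence after lytic detection reagent.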
# DT40 TDP1 no CPT: qHTS for Inhibitors of human tyrosyl-DNA phosphodiesterase 1 (TDP1): qHTS in cells in absence of CPT; DT40 Tdp1-/- hTDP1 cells, no CPT, ATP luminescence, 48 h; Potency, µM (top dose mostly 46.2 µM), without a hit: at the highest dose activity change, negative = growth inhibition, most hits filed as inhibitors; 15% of 420,000 active; AID 686978, 2013; further: potency means the concentration at half of the fitted maximal effect; on the % scale 0 is the no-effect control and ±100 the full control effect; nearly all actives have a fitted effect of over 55% in size
#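 Readout: luminescence from CellTiter-Glo after 30 min in the dark at RT. Cells: DT40 Tdp1-/- with stable hTDP1, 400/well. Exposure: compounds alone, ≥48 hr, 37 °C.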
# TDP1 inh: qHTS Assay for Inhibitors of Tyrosyl-DNA Phosphodiesterase (TDP1). Tyrosyl-DNA phosphodiesterase 1 (Homo sapiens), Q9NUW8. recombinant TDP1, AlphaScreen DNA substrate cleavage. Potency, µM (top dose mostly 130 µM), inactives show top-dose activity change, negative = inhibition, actives largely listed as inhibitors. 0.28% of 350,000 active. AID 485290, 2010; further: potency means the concentration at half of the fitted maximal effect; on the % scale 0 is the no-effect control and ±100 the full control effect; nearly all actives have a fitted effect of over 40% in size
# Target sequence (Q9NUW8 whole entry, looked up): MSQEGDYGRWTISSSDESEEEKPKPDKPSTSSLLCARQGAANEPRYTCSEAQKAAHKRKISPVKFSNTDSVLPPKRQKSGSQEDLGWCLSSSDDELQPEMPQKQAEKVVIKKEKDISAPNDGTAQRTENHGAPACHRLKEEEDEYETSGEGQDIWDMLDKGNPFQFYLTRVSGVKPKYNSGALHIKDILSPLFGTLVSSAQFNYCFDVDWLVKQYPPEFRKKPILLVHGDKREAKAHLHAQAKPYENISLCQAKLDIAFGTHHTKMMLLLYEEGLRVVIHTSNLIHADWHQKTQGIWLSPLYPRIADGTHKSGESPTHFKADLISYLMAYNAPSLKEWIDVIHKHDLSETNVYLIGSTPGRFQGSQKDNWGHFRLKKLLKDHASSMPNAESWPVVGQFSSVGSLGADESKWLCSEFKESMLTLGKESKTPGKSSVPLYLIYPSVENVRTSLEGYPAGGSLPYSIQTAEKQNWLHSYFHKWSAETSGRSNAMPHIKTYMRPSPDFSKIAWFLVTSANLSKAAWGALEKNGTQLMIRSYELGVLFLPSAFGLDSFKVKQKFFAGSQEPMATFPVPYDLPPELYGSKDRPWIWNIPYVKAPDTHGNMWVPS
#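 Tdp1 1 nM final; 15 min RT w/ cpd; substrate 15 nM, 5 min; beads 10 ug/ml, 10 min; AlphaScreen read. Neg ctrl: no enzyme.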
# The depositor's hits bear a star; ? = inconclusive; . = no result given; ! = not active in a repeat; [ ] = dose if it differs, or a comment. An excerpt weighted towards active compounds, which were near 16% of everything screened. Unless noted, the call rests on the fitted dose curve; in most records, active means well fitted curve in the direction sought with a large enough effect; inconclusive means small, poorly fitted or top-dose-only effect, or another doubt; inactive means no such curve, though single readings can be large; an effect the other way counts as inactive or inconclusive.
SMILES,uPA surface inh,DT40 TDP1 CPT,miR-21 reporter,DT40 TDP1 no CPT,TDP1 inh
N#Cc1nc(COc2ccccc2)oc1N1CCN(Cc2ccccc2)CC1,1%,?,-3%,?,9%
O=C(c1nnsc1S(=O)(=O)c1ccc(Cl)cc1)N1CCOCC1,-14%,2.3µM*,?,2.9µM*,-1%
CCOC(=O)c1cccc(NC(=O)CCc2c(C)nn(-c3ccc(N4CCCC4)nn3)c2C)c1,.,?,-3%,21µM*,5%
COc1ccccc1CC(=O)N1CCN(c2cccc(Cl)c2)CC1,-1%,-13%,3%,-28%,.
O=C(NC(NNc1ccc([N+](=O)[O-])cc1)(C(F)(F)F)C(F)(F)F)c1ccccc1Cl,-1%,1%,16%,-15%,9%
Cc1nc(N(C)Cc2ccccc2)c2nnn(Cc3ccccc3)c2n1,0%,23µM*,-7%,18µM*,6%
FC(F)(F)C(F)(F)C(F)(F)C(F)(F)C(F)(F)F,.,-7%,.,-9%,.
COc1ccc2c(CC(=O)OCC(=O)N3CCc4ccccc43)coc2c1,3%,?,-7%,18µM*,0%
COc1ccccc1NC(=O)c1ccccc1NC(=O)c1ccccn1,-20%,?,.,?,2%[0.505 µM]
CCOc1ccc(S(=O)(=O)Nc2cccc(C)c2)c2cccnc12,0%,12µM*,-1%,18µM*,1%
O=C(N/N=C/c1cc(Br)ccc1O)c1ccccc1Cl,-7%,0.65µM*,17%,0.92µM*,3%
CCOC(=O)N1CCN(Cc2nc3cc(NC(=O)c4ccccc4OC)ccc3n2C(C)C)CC1,.,3.7µM*,28%,2.3µM*,6%
Nc1nonc1C(=O)NCCNCc1cccc(Cl)c1Cl,.,-22%,-9%,-27%,-1%
CCOc1ccccc1N1CC(C(=O)N2CCN(Cc3ccc(C#N)cc3)CC2)CC1=O (stereo not drawn),1%,?,.,-19%,0%
Cn1nc(CC#N)c2c(=N)n(N)cnc21,0%,11%,.,3%,.
Cc1ccc(C(=O)NCC(C)NC(=O)c2ccc(C)c([N+](=O)[O-])c2)cc1[N+](=O)[O-] (stereo not drawn),0%,?,.,15µM*,.
CCCS(=O)(=O)c1nc(S(=O)(=O)c2ccc(C)cc2)c(NCCCOC(C)C)s1,.,?,7%,16µM*,0%
Cc1ccc(NC(=O)C(Cc2ccccc2)NS(=O)(=O)c2ccc3c(c2)c(=O)n(C)c(=O)n3C)cc1 (stereo not drawn),.,16µM*,19%,?,3%
O=C(CNCc1ccccn1)N1CCc2ccccc2C1,-1%,1%,-19%,-10%,.
Cc1nn(-c2ccc(N3CCCCC3)nn2)c(C)c1CCC(=O)Nc1cccc(F)c1,17%,?,-17%,21µM*,-3%
COc1ccc2c(c1)[nH]c1c(N3CCN(Cc4ccc5c(c4)OCO5)CC3)ncnc12,-9%,2.3µM*,?,1.6µM*,9%
COc1cccc(N(C(=O)c2snc(C(N)=O)c2N)C(C(=O)NCC2CCCO2)c2cccs2)c1 (stereo not drawn),2%,?,-10%,16µM*,9%
COCC(=O)N(Cc1cc2ccc(C)cc2[nH]c1=O)c1ccc(C)cc1C,-1%,-4%,-4%,-9%,.
Cc1ccccc1NCC(=O)N/N=C/c1c(C)c(C(=O)c2ccc(Cl)cc2)n2ccccc12,4%,16µM*,-1%,16µM*,-1%
c1csc(CNc2nc(NCC3CCCCC3)c3sccc3n2)c1,.,5.8µM*,.,9.2µM*,.
SMILES,uPA surface inh,DT40 TDP1 CPT,miR-21 reporter,DT40 TDP1 no CPT,TDP1 inh
O=C(C[C@@H]1C/C=C\C[C@H](NC(=O)OCC2c3ccccc3-c3ccccc32)C(=O)OC[C@H]2CCCN2C1=O)NCCO,-10%,?,.,?,-5%
CC(OC(=O)Cc1n[nH]c(=O)c2ccccc12)C(=O)Nc1cc(Cl)cc(Cl)c1 (stereo not drawn),-3%,?,.,23µM*,-8%[0.505 µM]
O=[N+]([O-])c1cccc(/C([O-])=C(/C(=S)Nc2ccccc2)[n+]2ccccc2)c1,2%,-26%,-44%,?,3%
Cc1cccc(-c2cc(C(=O)Nc3ccncc3)c3ccccc3n2)c1,0%,?,14%,?,6%
CCOc1ccc(N2C(=O)CN(O)C=C3N=c4ccccc4=C32)cc1,.,.,-4%,.,6%
Cc1ccccc1Nc1c(-c2cccc(Cl)c2)nc2ncccn12,.,?,-4%,?,-2%
Cc1ccccc1NCCC(=O)Nc1ccc(F)cc1,1%,-17%,-17%,-13%,3%
Fc1ccc(NC(=S)Nc2cc(Cl)ccc2Cl)cc1,-1%,5.8µM*,4%,?,-6%
CCOC(=O)CSc1nc2cc(C(=O)N3CCC(C(N)=O)CC3)ccc2c(=O)n1C1CCCCC1,3%,-2%,-2%,-11%,5%
COc1cc2sc(-c3ccc(S(C)(=O)=O)cc3)c(C#CCO)c2cc1OC,4%,?,.,?,3%
O=C(C=C(C(=O)c1ccccc1)c1ccccc1)c1ccccc1,-6%,23µM*,.,21µM*,.
CCc1cccc(CC)c1NC(=S)/C(=C(\[O-])c1ccc(Cl)s1)[n+]1ccccc1,-23%,2.3µM*,-1%,1.8µM*,3%
CCCN1C[C@H](CSC)C[C@H]2c3cccc4[nH]cc(c34)C[C@@H]21,.,.,.,.,9%[56.1 µM]
CCCCn1c(NCc2cc(Br)ccc2O)nc2ccccc21,.,15µM*,28%,15µM*,-2%[12.3 µM]
COc1ccc(-c2cc(C#N)nc(N3CCN(c4ccccc4)CC3)n2)cc1,-1%,-8%,1%,-28%,1%
CCOC(=O)c1[nH]c(C)c(C(=O)OCC(=O)NCc2ccc(OC)c(OC)c2)c1C,10%,?,.,?,-1%
CC1CCCCC1NC(=O)COC(=O)c1c2c(nc3ccccc13)/C(=C/c1ccco1)CC2 (stereo not drawn),2%,16µM*,-30%,15µM*,-2%
CCOC(=O)N1CCN(C(=O)c2ccc(C)c(S(=O)(=O)N3CCCCC3)c2)CC1,0%,?,2%,-49%,2%[56.1 µM]
C/C(=N/NC(=O)c1ccc(-c2ccccc2)cc1)c1cc(O)cc(O)c1,1%,21µM*,-18%,16µM*,6%
COc1ccc(-n2c(=O)[nH]c3cc(C(=O)NCCc4ccccc4)ccc3c2=O)cc1OC,0%,?,4%,18µM*!,3%
CC1(C)CC(=O)N(c2ccc(Cl)cc2Cl)C(=O)C1,3%,0%,-7%,-14%,.
CCCCN(CC)C(=O)C1CCC(CNS(=O)(=O)c2cccc3nsnc23)CC1 (stereo not drawn),-4%,23µM*,5%,9.2µM*,0%
CC[C@H](C)[C@@H](CN[C@H](C)CNC)NCCC(c1ccccc1)c1ccccc1,-30%,5.2µM*,?,3.7µM*,.
C(=N\Nc1nc(Nc2ccccc2)nc(N2CCOCC2)n1)/c1c[nH]c2ccccc12,-9%,12µM*,-14%,8.2µM*,7%
CC(C)NC(=O)N(C)C[C@H]1OCc2cnnn2CCCC(=O)N([C@H](C)CO)C[C@@H]1C,.,7%,.,3%,.

# Screening data as filed in PubChem.
